Some structures have more than one record in an assay (separate samples or runs), and their calls can disagree. Calls of active or inactive are those of the source. Rule for the calls: active = hit-call score of the fitted dose curve at least 0.9, where 1 is the maximum; inactive = score below 0.9.
Key:
[1] = BSK_CASM3C_SRB: Viability Assessment in the BioMAP Diversity Plus: CASM3C Assay (AID 2283050); conditions: primary human coronary artery smooth muscle cells;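 note: cells exposed to compound for 24 h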
[2] = read-out: Thrombomodulin, THBD (gene 7056); test: BSK_CASM3C_Thrombomodulin: BioMAP Diversity Plus: CASM3C Assay for Thrombomodulin Biomarker Activity (AID 2283051); conditions: primary human coronary artery smooth muscle cells; actives raise or lower the signal;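 note: thrombomodulin protein level measured by ELISA 24 h after dosing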
[3] = read-out: Tissue Factor, F3 (gene 2152); test: BSK_CASM3C_TissueFactor: BioMAP Diversity Plus: CASM3C Assay for Tissue Factor Biomarker Activity (AID 2283052); conditions: primary human coronary artery smooth muscle cells; actives raise or lower the signal;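 note: cell surface tissue factor protein level read by ELISA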
[4] = read-out: Interferon-gamma inducible Protein 10 (IP10), CXCL10 (gene 3627); test: BSK_hDFCGF_IP10: BioMAP Diversity Plus: hDFCGF Assay for Interferon-gamma inducible Protein 10 (IP10) Biomarker Activity (AID 2283053); conditions: primary human foreskin fibroblasts; actives raise or lower the signal
In short: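 Primary foreskin fibroblasts, human; 24 h compound exposure; IP-10 by ELISA; bidirectional fit vs DMSO.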

[5] = read-out: Urokinase-type plasminogen activator receptor (uPAR), PLAUR (gene 5329); test: BSK_CASM3C_uPAR: BioMAP Diversity Plus: CASM3C Assay for Urokinase-type plasminogen activator receptor (uPAR) Biomarker Activity (AID 2283054); conditions: primary human coronary artery smooth muscle cells; actives raise or lower the signal;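 note: cell-surface uPAR protein level quantified by ELISA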
[6] = read-out: Vascular cell adhesion molecule 1 (VCAM1), VCAM1 (gene 7412); test: BSK_CASM3C_VCAM1: BioMAP Diversity Plus: CASM3C Assay for Vascular cell adhesion molecule 1 (VCAM1) Biomarker Activity (AID 2283055); conditions: primary human coronary artery smooth muscle cells; actives raise or lower the signal;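 note: VCAM-1 protein level quantified by ELISA on the cells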
[7] = read-out: Collagen III, COL3A1 (gene 1281); test: BSK_hDFCGF_CollagenIII: BioMAP Diversity Plus: hDFCGF Assay for Collagen III Biomarker Activity (AID 2283056); conditions: primary human foreskin fibroblasts; actives raise or lower the signal
In short: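 hDFCGF primary human dermal fibroblasts; 24 h chemical exposure; collagen III by ELISA; bidirectional curve fit vs DMSO baseline (gain or loss of signal).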

[8] = read-out: Interleukin-8 (IL8), CXCL8 (gene 3576); test: BSK_hDFCGF_IL8: BioMAP Diversity Plus: hDFCGF Assay for Interleukin-8 (IL8) Biomarker Activity (AID 2283058); conditions: primary human foreskin fibroblasts; actives raise or lower the signal
In short: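 ELISA read-out of IL-8 from primary human foreskin fibroblast cultures taken 24 h after dosing; values are bidirectional fits relative to DMSO vehicle.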

[9] = BSK_hDFCGF_Proliferation: Cell Proliferation Assessment in the BioMAP Diversity Plus: hDFCGF Assay (AID 2283059); conditions: primary human foreskin fibroblasts;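 note: curves fitted for both rise and fall of signal versus DMSO baseline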
In short: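 Sub-confluent human foreskin fibroblast cultures receive test chemical […]. Relative cell number is quantified by sulforhodamine B staining (0.1%, after 10% TCA fixation) at 560 nm, with bidirectional fitting referenced to DMSO.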

[10] = read-out: Macrophage colony-stimulating factor (MCSF), CSF1 (gene 1435); test: BSK_hDFCGF_MCSF: BioMAP Diversity Plus: hDFCGF Assay for Macrophage colony-stimulating factor (MCSF) Biomarker Activity (AID 2283060); conditions: primary human foreskin fibroblasts; actives raise or lower the signal
In short: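 ELISA read-out of M-CSF in human dermal foreskin fibroblast cultures, 24 h after chemical dosing; gain or loss of signal fitted bidirectionally relative to DMSO baseline.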

[11] = BSK_hDFCGF_SRB: Viability Assessment in the BioMAP Diversity Plus: hDFCGF Assay (AID 2283061); conditions: primary human foreskin fibroblasts;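 note: cells exposed to compound for 24 h before the read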
In short: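 Primary human foreskin fibroblasts; 24 h post-dose; fixed 10% TCA, stained 0.1% SRB, A560 read; total protein as overt cytotoxicity measure; curves fit bidirectionally vs DMSO control.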

[12] = read-out: TIMP metallopeptidase inhibitor 1 (TIMP1), TIMP1 (gene 7076); test: BSK_hDFCGF_TIMP1: BioMAP Diversity Plus: hDFCGF Assay for TIMP metallopeptidase inhibitor 1 (TIMP1) Biomarker Activity (AID 2283062); conditions: primary human foreskin fibroblasts; actives raise or lower the signal
In short: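 ELISA readout of TIMP-1 from human dermal foreskin fibroblast cultures 24 h post-dosing. Curves were fitted in both directions against DMSO baseline, with SRB total-protein staining in parallel cultures as a cytotoxicity check.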

[13] = read-out: Monokine induced gamma interferon (MIG), CXCL9 (gene 4283); test: BSK_hDFCGF_MIG: BioMAP Diversity Plus: hDFCGF Assay for Monokine induced gamma interferon (MIG) Biomarker Activity (AID 2283063); conditions: primary human foreskin fibroblasts; actives raise or lower the signal
In short: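 Fibroblasts (human foreskin, primary) dosed, 24 h, MIG by ELISA; fit bidirectional vs DMSO.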

[14] = read-out: Matrix Metallopeptidase 1 (MMP1), MMP1 (gene 4312); test: BSK_hDFCGF_MMP1: BioMAP Diversity Plus: hDFCGF Assay for Matrix Metallopeptidase 1 (MMP1) Biomarker Activity (AID 2283064); conditions: primary human foreskin fibroblasts; actives raise or lower the signal
In short: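 Primary human foreskin fibroblasts in the hDFCGF system were dosed with test chemical, and MMP1 was measured by ELISA 24 h later. Values come from bidirectional curve fitting against the DMSO baseline.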

[15] = read-out: Vascular cell adhesion molecule 1 (VCAM1), VCAM1 (gene 7412); test: BSK_hDFCGF_VCAM1: BioMAP Diversity Plus: hDFCGF Assay for Vascular cell adhesion molecule 1 (VCAM1) Biomarker Activity (AID 2283065); conditions: primary human foreskin fibroblasts; actives raise or lower the signal;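 for AC50: VCAM-1 protein level quantified by ELISA after 24 h chemical exposure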
In short: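 ELISA read-out of VCAM-1 on human skin fibroblasts, 24 h post-dose; gain or loss of signal fitted bidirectionally against DMSO baseline.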

[16] = read-out: Plasminogen activator inhibitor-1 (PAI1), SERPINE1 (gene 5054); test: BSK_hDFCGF_PAI1: BioMAP Diversity Plus: hDFCGF Assay for Plasminogen activator inhibitor-1 (PAI1) Biomarker Activity (AID 2283066); conditions: primary human foreskin fibroblasts; actives raise or lower the signal
In short: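 Primary dermal fibroblasts (human foreskin), hDFCGF system; compound 24 h; PAI-1 by ELISA; bidirectional fit vs DMSO control.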

[17] = read-out: Intercellular Adhesion Molecule 1 (ICAM1), ICAM1 (gene 3383); test: BSK_KF3CT_ICAM1: BioMAP Diversity Plus: KF3CT Assay for Intercellular Adhesion Molecule 1 (ICAM1) Biomarker Activity (AID 2283067); conditions: primary human keratinocytes with fibroblasts; actives raise or lower the signal
In short: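 ELISA readout of ICAM-1; KF3CT human skin co-culture (keratinocytes + foreskin fibroblasts), 24 h post-dose; gain/loss fit vs DMSO baseline.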

[18] = read-out: Interferon-gamma inducible Protein 10 (IP10), CXCL10 (gene 3627); test: BSK_KF3CT_IP10: BioMAP Diversity Plus: KF3CT Assay for Interferon-gamma inducible Protein 10 (IP10) Biomarker Activity (AID 2283068); conditions: primary human keratinocytes with fibroblasts; actives raise or lower the signal
In short: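 ELISA read-out of IP-10 after 24 h chemical dosing of human skin primary co-culture (keratinocytes, foreskin fibroblasts). Gain or loss of signal relative to DMSO, bidirectional curve fit.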

[19] = BSK_KF3CT_SRB: Viability Assessment in the BioMAP Diversity Plus: KF3CT Assay (AID 2283069); conditions: primary human keratinocytes with fibroblasts;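 note: total protein by sulforhodamine B staining as a cytotoxicity measure; read 24 h after compound addition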
In short: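 Human primary keratinocyte plus foreskin fibroblast co-culture exposed to chemicals for 24 h. Total protein measured by 0.1% sulforhodamine B staining after 10% TCA fixation, read at 560 nm; bidirectional fitting versus DMSO baseline.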

[20] = read-out: Epidermal growth factor receptor (EGFR), EGFR (gene 1956); test: BSK_hDFCGF_EGFR: BioMAP Diversity Plus: hDFCGF Assay for Epidermal growth factor receptor (EGFR) Biomarker Activity (AID 2283057); conditions: primary human foreskin fibroblasts; actives raise or lower the signal
In short: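 hDFCGF system, primary human foreskin fibroblasts; compound 24 h; EGFR measured by ELISA; DMSO = negative control/baseline; bidirectional fitting.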

Measured: AC50

CCn1nc(C)c2c1C(=O)NCC(c1ccc(O)cc1)=N2
active: [5] 8.18 µM | [9] 11 µM | [10] 3.97 µM | [16] 1.14 µM
not listed: [20]
inactive: all other assays above

COc1cc(C(C)C)c2c(c1)S(=O)(=O)N(COc1cc(=O)n3cccc(OCCN4CCCCC4)c3n1)C2=O
active: [4] 6.1 µM | [6] 5 µM | [9] 5.44 µM | [10] 3.29 µM | [11] 8.05 µM | [13] 5.41 µM | [14] 1.3 µM | [15] 2.72 µM | [16] 6.38 µM
not listed: [18]
inactive: all other assays above

O=S(=O)(O)CCC(F)(F)C(F)(F)C(F)(F)C(F)(F)C(F)(F)C(F)(F)F
inactive: [1] | [2] | [3] | [4] | [5] | [6] | [7] | [8] | [9] | [10] | [11] | [12] | [13] | [14] | [15] | [16] | [17] | [19]
active: [10] 6.02 µM | [11] 8.85 µM

CNC(C)=O
not listed: [20]
inactive: all other assays above

CCc1cccc(CC)c1N
not listed: [18]
inactive: all other assays above

Cc1nccn1-c1ccc(Sc2cccc(C3(C(N)=O)CCOCC3)c2)cc1
active: [4] 10.2 µM | [6] 14.9 µM | [9] 4.15 µM | [12] 2.1 µM | [13] 6.44 µM | [14] 2.9 µM | [15] 3.25 µM
not listed: [18]
inactive: all other assays above

CCCCCCCCCCCCCCCCOS(=O)(=O)O
inactive: [1] | [2] | [3] | [5] | [6]
active: [4] 6.13 µM | [7] 18.3 µM | [20] 2.46 µM | [8] 15.5 µM | [9] 5.25 µM | [10] 10.2 µM | [11] 13.7 µM | [12] 18.2 µM | [13] 13.1 µM | [14] 16.6 µM | [15] 5.95 µM | [16] 9.1 µM | [17] 14.9 µM | [19] 15.8 µM

COCc1nnc(-c2ccc[n+]([O-])c2)n1-c1c(Cl)c(Cl)cc2[nH]c(=O)c(=O)[nH]c12
not listed: [18]
inactive: all other assays above

c1ccc2c(c1)-c1cccc3c1c-2cc1ccccc13
active: [14] 6.72 µM
not listed: [18]
inactive: all other assays above

CC(C)CC(C)O (stereo not drawn)
not listed: [20]
inactive: all other assays above

CC[C@H](C)C(=O)O[C@H]1C[C@H](O)C=C2C=C[C@H](C)[C@H](CC[C@@H](O)C[C@@H](O)CC(=O)O)[C@H]21
active: [2] 15.3 µM
not listed: [18]
inactive: all other assays above

O=c1[nH]cnc2c1ncn2[C@H]1CC[C@@H](CO)O1
not listed: [10]
inactive: all other assays above

CCN(CC)C(=S)SSC(=S)N(CC)CC
inactive: [20]
active: [1] 31.4 µM | [2] 5.26 µM | [3] 20 µM | [4] 1.67 µM | [5] 31.1 µM | [6] 30.6 µM | [7] 4.78 µM | [8] 2.81 µM | [9] 1.41 µM | [10] 1.76 µM | [11] 4.75 µM | [12] 2.03 µM | [14] 3.27 µM | [15] 1.56 µM | [16] 3.95 µM | [17] 13.5 µM | [18] 9.46 µM | [19] 9.96 µM
